This is a sample that favours compounds with a hit; in the whole collection about 3.3% have one here.
PI5P4Ka inh: qHTS for Inhibitors of phosphatidylinositol 5-phosphate 4-kinase (PI5P4K); PI5P4Kalpha enzyme, ADP-Glo luminescence, 60 min; stronger effect = lower value; Phosphatidylinositol 5-phosphate 4-kinase type-2 alpha (Homo sapiens), P48426; 1.2% of 330,000 active; max response, %; active means max response of -50% or lower; inconclusive means between -30% and -50%; inactive means -30% or higher; further: value at the top dose of about 77 µM
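Human PI5P4Kalpha with substrate in 0.038 M HEPES pH 7.4, 0.28 mM EGTA, 0.1% CHAPS, 5% DMSO; reaction started with 5 microM ATP (final), 60 min at room temperature. ADP formed read by ADP-Glo luminescence.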
PLK1 PBD inh: qHTS for Inhibitors of PLK1-PDB (polo-like kinase 1 - polo-box domain): Primary Screen. Plk1 PBD binding of FITC phosphopeptide, fluorescence polarization. Potency, µM, for inactives: max response, negative = inhibition, most hits filed as inhibitors. 2.8% of 360,000 active. AID 720504, 2013; further: potency means the concentration at half of the fitted maximal effect; series mostly up to about 57 µM; nearly all actives have a fitted effect of over 65% in size
Target sequence (P53350 whole entry, looked up, the tested form may be a part): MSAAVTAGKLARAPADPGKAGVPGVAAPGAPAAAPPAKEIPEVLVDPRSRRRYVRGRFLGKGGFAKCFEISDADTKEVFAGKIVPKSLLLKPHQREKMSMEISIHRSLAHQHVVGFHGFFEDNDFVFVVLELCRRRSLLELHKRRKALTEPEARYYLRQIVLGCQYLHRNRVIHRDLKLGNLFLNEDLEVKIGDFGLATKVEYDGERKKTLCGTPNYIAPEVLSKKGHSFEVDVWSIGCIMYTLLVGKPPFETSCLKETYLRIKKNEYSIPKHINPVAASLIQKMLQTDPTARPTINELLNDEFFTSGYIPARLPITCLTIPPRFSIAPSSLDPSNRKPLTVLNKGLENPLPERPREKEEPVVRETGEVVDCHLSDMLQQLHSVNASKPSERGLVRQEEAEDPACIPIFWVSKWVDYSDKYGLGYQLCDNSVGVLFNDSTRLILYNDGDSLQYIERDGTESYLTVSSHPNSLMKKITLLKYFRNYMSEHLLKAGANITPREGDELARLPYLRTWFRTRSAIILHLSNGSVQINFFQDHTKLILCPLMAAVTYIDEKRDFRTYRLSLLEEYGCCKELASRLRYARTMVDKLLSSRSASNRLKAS
USP2a block: qHTS Assay for Inhibitors of Ubiquitin-specific Protease USP2a Using CHOP2 as the Reporter. 0.01% of 330,000 active. AID 463254, 2010. Potency, µM (titrated, usually from 38.3 µM), inactives show at the top dose activity change, negative = inhibition, most hits filed as inhibitors. USP2 core, Ub-CHOP2 coupled fluorogenic reporter, 485/531. Ubiquitin carboxyl-terminal hydrolase 2 (Homo sapiens), O75604;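 further: potency means the concentration at half of the fitted maximal effect; plate controls were DMSO wells for no effect and full inhibition by NEM control for full effect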
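Deubiquitinase activity read as fluorescence (485/531 nm) after Ub-CHOP2 cleavage activates the enterokinase reporter on its substrate; USP2 core 10nM, Ub-CHOP2 and substrate 25nM each, 30min compound preincubation then 60min RT; data normalized to NEM, curves fitted.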
USP1 inh: Inhibitors of USP1/UAF1: Primary Screen | Ubiquitin carboxyl-terminal hydrolase 1 (Homo sapiens), O94782 | recombinant USP1/UAF1, Ub-Rhodamine cleavage fluorescence | Potency, µM (doses to about 57.1 µM), for the others: at the highest dose activity change, negative = inhibition, most hits filed as inhibitors | 0.23% of 390,000 active; further: potency means the concentration at half of the fitted maximal effect; nearly all actives have a fitted effect of over 60% in size
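In this screen, compounds sit with the deubiquitinase complex (1nM) for 15 min at room temperature before Ub-Rho is added at 150nM final. Fluorescence rise is then followed for 6 reads every 60 seconds.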
WRN helicase inh: qHTS for Inhibitors of WRN Helicase; Bifunctional 3'-5' exonuclease/ATP-dependent helicase WRN (Homo sapiens), Q14191; WRN helicase unwinding, fluorescent forked duplex, kinetic; Potency, µM (highest dose often 114 µM), without a hit: at the top dose activity change, negative = inhibition, usual class: inhibitors; 0.46% of 360,000 active; AID 651768, 2012; further: potency means the concentration at half of the fitted maximal effect; nearly all actives have a fitted effect of over 55% in size
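Enzyme (20 nM final) and test compound sit together 15 min at room temperature before substrate addition. Substrate is a single-forked duplex oligonucleotide (100 nM) labelled with fluorophore and quencher, with 2 mM ATP; helicase unwinding raises red fluorescence, read kinetically.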
* = called active by the depositor; i = inactive; ? = inconclusive; nt = no result shown; [ ] = another dose, or the depositor's remark. Unless noted, the call rests on the fitted dose curve; in most records, active means well fitted curve in the direction sought with a large enough effect; inconclusive means small, poorly fitted or top-dose-only effect, or another doubt; inactive means no such curve, though single readings can be large; an effect the other way counts as inactive or inconclusive. Unless noted, on the % scale 0 is the no-effect control and ±100 the full control effect.

SMILES | PI5P4Ka inh | PLK1 PBD inh | USP2a block | USP1 inh | WRN helicase inh
Cc1cc(OC(=O)c2ccccc2Br)cc(=O)n1C | 0.4 | 21.2µM* | 3.6% | -2.9% | 51.2%
Cn1c(O)c(N=NC(=O)C2COc3ccccc3O2)c2ccccc21 (stereo unspecified) | -0.9 | 26.7µM* | 0.6% | -14.7% | -7.6%
O=C(/C=C/c1ccc(Cl)cc1Cl)Nc1cccc(S(=O)(=O)NC2=NCCC2)c1 | ? | 16.8µM* | -1.1% | -21.6% | -4.1%
CCN(CC)c1ccc(C(=S)NC2CCCCC2)cc1 | -15.9 | 23.8µM* | 0.8% | -15.0% | -11.4%
CCC(=O)Nc1ccc(Cl)c(NC(=S)NC(=O)COc2ccccc2)c1 | 1.6 | 26.7µM* | 1.7% | -27.2% | 6.0%
CN(C)CCCNc1nc(-c2ccccc2)c2c(c1C#N)CC(C)(C)OC2 | -2.5 | 23.8µM* | 0.6% | -29.0% | 2.2%
CCCCNC(=O)c1ccccc1C(=O)NCCCC | ? | 5.32µM* | -1.1% | -14.7% | 12.1%
N#CC1=C(N)SC(N)=C(C#N)C1c1c(Cl)cccc1Cl | -65.2* | ? | 1.0% | ? | -11.4%
CSc1nc2sc3c(c2c(=O)n1-c1ccc(F)c(Cl)c1)CCN(C(C)=O)C3 | nt | nt | nt | -24.0% | nt
Cc1ccc(S(=O)(=O)n2ccc3c2CCCC3=O)cc1 | -13.8 | 26.7µM* | -0.9% | -19.7% | -2.5%
COCCNC(=O)c1sc2ncn(CC(=O)N3CCCCC3)c(=O)c2c1C | ? | 3.36µM* | 3.4% | -2.3% | -17.0%
COc1cc(C=C2C(=O)c3ccccc3C2=O)cc(OC)c1 | -3.1 | 1.06µM* | ? | -12.1% | 1.1%
CCCOc1ccc(Cc2nn3c(=O)/c(=C/c4ccco4)sc3nc2=O)cc1 | ? | -10.9% | 3.0% | -3.0% | 56.2µM*
Cc1ccc(C2=NN3C(=O)c4ccccc4C3C2)cc1 (stereo unspecified) | 0.1 | -3.9% | -1.5% | -9.7% | -8.1%
Cc1ccc(C(=O)CSc2n[nH]c(C)n2)cc1 | nt | 29.9µM* | -0.6% | -20.3% | 3.6%
Cc1ccc(S(=O)(=O)N2CC=C(C(=O)NCCC(C)C)CC2)cc1 | -4.2 | -2.9% | -0.8% | -18.3% | -2.0%
CCOC(=O)Cn1c(=O)n(C2CCCCC2)c2nc(-c3cccc(C)c3)nc(C(N)=O)c21 | nt | nt | nt | -12.5% | nt
Cc1ccc(S(=O)(=O)N2CN(Cc3ccco3)c3nc4ccccc4nc32)cc1 | 2.3 | -11.1% | 0.5% | -23.8% | -13.0%
O=C(O)Cn1c2ccccc2c2n[nH]c(=S)nc21 | -55.9* | 26.7µM* | -8.0% | 0.3% | -0.9%
CCCC(=O)Nc1ccccc1NC(=O)c1ccc(OCC)cc1 | 0.8 | -7.5% | 6.6% | -8.1% | 3.1%
O=C(Cn1cccc1C(=O)c1ccccc1)NCCc1ccc(Cl)cc1 | 2.6 | 23.8µM* | 0.5% | -25.6% | -1.0%
COc1ccc(S(=O)(=O)N2CCC(C(=O)N[C@H](C(=O)N3CCCC3)C(C)C)CC2)cc1 | -13.9 | 26.7µM* | 5.2% | -23.7% | -3.6%
CC1=NN(c2ccccc2)C(=O)/C1=C/c1ccc(Cl)cc1 | -3.7 | 1.89µM* | -4.4% | -24.6% | 2.6%[11.6 µM]
CCC(=O)N1CCc2cc(Br)cc(S(=O)(=O)NCCc3ccccc3Cl)c21 | nt | nt | nt | -28.0% | nt
N/C(Cc1ccc([N+](=O)[O-])cc1)=N\OC(=O)COc1cccc2ccccc12 | nt | -3.9% | 0.6% | -22.5% | -4.9%
SMILES | PI5P4Ka inh | PLK1 PBD inh | USP2a block | USP1 inh | WRN helicase inh
COc1ccc(-c2nc(CN3CCCC(C(=O)NC4CCCC4)C3)c(C)o2)cc1 (stereo unspecified) | -4.7 | -1.1% | -5.3% | -12.5% | 0.4%
COc1ccc(CCNC(=O)CCCOc2ccc(C)cc2)cc1OC | -10.6 | 23.8µM* | 2.0% | -1.8% | -18.7%
Nc1cc([N+](=O)[O-])ccc1Nc1ccc(O)cc1 | -57.4* | -29.2% | -4.3% | -5.1% | -10.6%
Oc1cc(CNCc2ccccc2)c(O)cc1CNCc1ccccc1 | -55.9* | ? | nt | ? | -15.6%
COc1cc(C=C2C(=O)c3ccccc3C2=O)cc(OC)c1OC | 3.6 | 0.67µM* | 7.8% | -11.8% | -3.6%
COc1ccc(CCNC(=O)C2CCCN(C(=O)c3ccc(Cl)cc3)C2)cc1 (stereo unspecified) | -3.1 | -14.1% | -0.8% | 5.1% | 12.2%
CCCNC(=O)C1CC(=O)N(c2ccc(OCC)cc2)C1 (stereo unspecified) | 2.8 | 0.5% | -1.6% | -17.5% | 0.0%[57.1 µM]
Cc1ccc(C2c3[nH]c4ccccc4c3CCN2C(=O)CCc2ccccc2)cc1 (stereo unspecified) | nt | nt | nt | 1.2% | nt
CC(C)=NOc1nc(N(C)C)nc(N2CCOCC2)n1 | -8.3 | 29.9µM* | 6.3% | -10.7% | -19.1%
O=C1S/C(=C\C=C\c2ccco2)C(=O)N1c1ccccc1 | -50.4* | -24.6% | -3.1% | 0.6% | -25.2%
CCCn1c2ccc(C)cc2c2nnc(SCCN3CCCCC3)nc21 | -5.8 | -21.4% | -3.5% | -9.8% | -3.6%
NC(=S)NNc1ccnc2cc(Cl)ccc12 | ? | 21.2µM* | 3.4% | -9.8% | -5.4%
CC1=NN(c2cccc(C(=O)O)c2)C(=O)/C1=C\C=C/c1ccccc1 | -30.0 | 5.32µM* | 2.0% | ? | ?
CC(=O)c1coc2c1cc(O)c1ccccc12 | nt | -2.4% | -0.8% | -14.1% | -0.9%
S=c1[nH]c2ccccc2n2c(=S)[nH]nc12 | -29.4 | -18.9% | -2.4% | -14.4% | -11.5%
Cc1cc(O)c2c(c1O)C(=O)[C@]13C(=C2O)C(=O)[C@@H]2[C@@H](O)[C@H]1[C@@H]1[C@H](O)[C@H]3C(=O)C3=C(O)c4c(O)cc(C)c(O)c4C(=O)[C@]312 | -90.5* | 29.9µM* | 4.0% | -17.9% | 56.2µM*
CCOC(=O)C1CCCN(C(=O)Cn2nc(C)n3c(cc4c(OC)cccc43)c2=O)C1 (stereo unspecified) | -2.5 | 26.7µM* | 0.9% | -17.7% | -0.5%
Cc1cc(N=NC(=O)c2ccccc2O)c2ccccc2c1O | -21.0 | 26.7µM* | 0.1% | -20.1% | -28.9%
O=C(Nc1ccc2c(c1)C(=O)c1ccccc1-2)c1ccccc1 | -5.9 | 1.9% | nt | ? | 6.7%
COC(=O)C1=C(C)NC(=O)NC1c1ccc(N2CCC(c3ccccc3)=N2)cc1 (stereo unspecified) | 2.4 | 26.7µM* | 0.5% | -18.7% | 1.3%
CCOc1cc2[nH]c(=S)n(Cc3ccc(C(=O)NCC(OC)OC)cc3)c(=O)c2cc1OCC | -2.3 | -1.2% | -2.3% | -23.0% | 4.1%
